Reference: the supplement of paper PMC11732987, “Enantioselective OTUD7B fragment discovery through chemoproteomics screening and high-throughput optimisation” (Communications Chemistry, 2025)

Tests used:
Assay in all cases: log2 ratio of Biotin-Ahx-Ub-VS probe labelling (fragment/DMSO); higher = less target engagement (more negative = stronger competition), active = hit call of the paper (q ≤ 0.05, log2 ratio ≤ -1)
Details in all cases: compound concentration: 200 uM; treatment time: 3 h
USP42 = target: T1, USP42 (UniProt Q9H9J4)
T1 sequence (whole entry): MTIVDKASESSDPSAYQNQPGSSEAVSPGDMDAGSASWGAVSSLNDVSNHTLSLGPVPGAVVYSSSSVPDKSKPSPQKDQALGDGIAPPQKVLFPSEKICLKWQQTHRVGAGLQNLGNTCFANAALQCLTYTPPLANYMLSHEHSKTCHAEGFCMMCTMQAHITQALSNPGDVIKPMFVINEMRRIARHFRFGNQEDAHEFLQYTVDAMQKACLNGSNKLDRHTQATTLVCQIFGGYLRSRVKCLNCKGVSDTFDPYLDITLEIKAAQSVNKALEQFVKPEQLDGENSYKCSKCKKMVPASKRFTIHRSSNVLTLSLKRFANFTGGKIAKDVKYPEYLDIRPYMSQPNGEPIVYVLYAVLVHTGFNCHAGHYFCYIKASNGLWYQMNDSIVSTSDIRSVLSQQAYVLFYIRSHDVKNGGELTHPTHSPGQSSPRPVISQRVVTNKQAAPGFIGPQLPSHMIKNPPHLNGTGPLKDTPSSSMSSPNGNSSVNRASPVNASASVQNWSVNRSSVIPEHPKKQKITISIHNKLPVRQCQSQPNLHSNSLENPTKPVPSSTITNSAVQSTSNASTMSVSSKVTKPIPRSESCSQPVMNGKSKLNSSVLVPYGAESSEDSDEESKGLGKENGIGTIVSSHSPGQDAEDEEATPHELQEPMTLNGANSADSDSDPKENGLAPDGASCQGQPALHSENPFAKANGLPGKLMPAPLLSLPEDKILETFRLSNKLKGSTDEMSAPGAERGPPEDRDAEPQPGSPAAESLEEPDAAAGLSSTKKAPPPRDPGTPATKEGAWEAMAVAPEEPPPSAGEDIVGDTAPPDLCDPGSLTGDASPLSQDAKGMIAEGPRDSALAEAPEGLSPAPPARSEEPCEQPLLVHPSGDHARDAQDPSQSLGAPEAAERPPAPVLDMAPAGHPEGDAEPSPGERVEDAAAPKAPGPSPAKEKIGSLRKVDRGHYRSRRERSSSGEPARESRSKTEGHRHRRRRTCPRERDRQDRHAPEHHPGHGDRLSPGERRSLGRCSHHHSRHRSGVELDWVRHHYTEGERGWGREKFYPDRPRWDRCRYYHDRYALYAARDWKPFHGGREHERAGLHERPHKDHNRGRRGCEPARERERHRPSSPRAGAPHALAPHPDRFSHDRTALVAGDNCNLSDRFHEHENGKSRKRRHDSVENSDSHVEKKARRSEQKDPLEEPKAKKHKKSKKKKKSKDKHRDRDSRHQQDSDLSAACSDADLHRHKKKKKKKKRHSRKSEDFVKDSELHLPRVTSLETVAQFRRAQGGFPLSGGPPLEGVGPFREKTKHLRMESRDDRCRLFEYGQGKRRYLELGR
Summary of the method: (§1)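 Each value is an average log2 ratio of fragment to vehicle, tested by unpaired t-test. The underlying Spectronaut label-free quantities were global-median-normalised, and only proteins with ≥2 unique peptides were included. Triplicate HEK293T lysate samples (495 µg) were exposed to fragment at 200 µM or vehicle for 3 h, then to Biotin-Ahx-Ub-VS at 0.5 µM final for 1 h, before NeutrAvidin enrichment of labelled DUBs, LysC and trypsin digestion, and diaPASEF LC-MS/MS.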

USP46 = USP46 (UniProt P62068)
Chain of USP46 (P62068 whole entry): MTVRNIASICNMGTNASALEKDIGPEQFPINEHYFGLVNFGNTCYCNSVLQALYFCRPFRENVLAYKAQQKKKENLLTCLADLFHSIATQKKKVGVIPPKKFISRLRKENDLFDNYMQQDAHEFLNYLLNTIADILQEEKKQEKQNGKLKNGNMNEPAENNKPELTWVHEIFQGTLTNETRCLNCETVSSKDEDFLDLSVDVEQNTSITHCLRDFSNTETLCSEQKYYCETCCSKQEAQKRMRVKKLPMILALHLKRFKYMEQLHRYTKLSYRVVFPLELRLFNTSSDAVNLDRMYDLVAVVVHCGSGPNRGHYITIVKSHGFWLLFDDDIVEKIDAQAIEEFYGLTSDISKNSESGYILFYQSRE
Summary of the method: as §1

USP47 = target: T2, USP47 (UniProt Q96K76)
T2 sequence (whole entry): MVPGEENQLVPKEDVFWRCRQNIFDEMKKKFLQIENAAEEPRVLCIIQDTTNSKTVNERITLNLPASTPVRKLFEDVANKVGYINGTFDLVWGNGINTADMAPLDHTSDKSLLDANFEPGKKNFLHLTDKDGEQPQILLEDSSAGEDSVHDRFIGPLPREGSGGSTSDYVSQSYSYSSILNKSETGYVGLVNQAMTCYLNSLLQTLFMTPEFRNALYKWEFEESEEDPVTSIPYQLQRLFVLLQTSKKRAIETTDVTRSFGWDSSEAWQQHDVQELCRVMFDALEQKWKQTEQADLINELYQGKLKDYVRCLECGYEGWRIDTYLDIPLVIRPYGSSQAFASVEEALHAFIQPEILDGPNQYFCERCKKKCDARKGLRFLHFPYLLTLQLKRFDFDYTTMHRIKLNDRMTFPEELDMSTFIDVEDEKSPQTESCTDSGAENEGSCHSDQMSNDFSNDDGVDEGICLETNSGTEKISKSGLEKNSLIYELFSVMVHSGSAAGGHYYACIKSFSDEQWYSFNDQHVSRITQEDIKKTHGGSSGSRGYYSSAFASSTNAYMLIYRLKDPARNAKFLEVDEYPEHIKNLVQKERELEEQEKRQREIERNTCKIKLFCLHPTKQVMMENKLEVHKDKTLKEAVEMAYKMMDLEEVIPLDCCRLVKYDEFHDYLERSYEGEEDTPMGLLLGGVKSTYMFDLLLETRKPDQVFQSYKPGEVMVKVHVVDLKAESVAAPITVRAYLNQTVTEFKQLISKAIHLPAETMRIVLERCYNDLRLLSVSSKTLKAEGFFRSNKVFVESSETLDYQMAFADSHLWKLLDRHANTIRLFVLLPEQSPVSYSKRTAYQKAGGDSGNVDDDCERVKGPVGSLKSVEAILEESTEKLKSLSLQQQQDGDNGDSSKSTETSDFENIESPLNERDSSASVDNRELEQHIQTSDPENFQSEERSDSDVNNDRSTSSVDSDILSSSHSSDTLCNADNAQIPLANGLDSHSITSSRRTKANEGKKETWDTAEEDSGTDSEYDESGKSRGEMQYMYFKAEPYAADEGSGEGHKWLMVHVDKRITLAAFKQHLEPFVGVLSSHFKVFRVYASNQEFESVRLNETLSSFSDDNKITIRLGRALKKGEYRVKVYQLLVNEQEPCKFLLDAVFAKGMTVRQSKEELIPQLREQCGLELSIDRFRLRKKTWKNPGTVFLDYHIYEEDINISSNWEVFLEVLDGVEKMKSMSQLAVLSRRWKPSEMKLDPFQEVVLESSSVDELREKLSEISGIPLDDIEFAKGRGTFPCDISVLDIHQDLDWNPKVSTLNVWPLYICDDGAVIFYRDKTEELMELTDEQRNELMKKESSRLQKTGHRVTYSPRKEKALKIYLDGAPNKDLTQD
Summary of the method: as §1

USP48 = target: T3, USP48 (UniProt Q86UV5)
T3 sequence (whole entry): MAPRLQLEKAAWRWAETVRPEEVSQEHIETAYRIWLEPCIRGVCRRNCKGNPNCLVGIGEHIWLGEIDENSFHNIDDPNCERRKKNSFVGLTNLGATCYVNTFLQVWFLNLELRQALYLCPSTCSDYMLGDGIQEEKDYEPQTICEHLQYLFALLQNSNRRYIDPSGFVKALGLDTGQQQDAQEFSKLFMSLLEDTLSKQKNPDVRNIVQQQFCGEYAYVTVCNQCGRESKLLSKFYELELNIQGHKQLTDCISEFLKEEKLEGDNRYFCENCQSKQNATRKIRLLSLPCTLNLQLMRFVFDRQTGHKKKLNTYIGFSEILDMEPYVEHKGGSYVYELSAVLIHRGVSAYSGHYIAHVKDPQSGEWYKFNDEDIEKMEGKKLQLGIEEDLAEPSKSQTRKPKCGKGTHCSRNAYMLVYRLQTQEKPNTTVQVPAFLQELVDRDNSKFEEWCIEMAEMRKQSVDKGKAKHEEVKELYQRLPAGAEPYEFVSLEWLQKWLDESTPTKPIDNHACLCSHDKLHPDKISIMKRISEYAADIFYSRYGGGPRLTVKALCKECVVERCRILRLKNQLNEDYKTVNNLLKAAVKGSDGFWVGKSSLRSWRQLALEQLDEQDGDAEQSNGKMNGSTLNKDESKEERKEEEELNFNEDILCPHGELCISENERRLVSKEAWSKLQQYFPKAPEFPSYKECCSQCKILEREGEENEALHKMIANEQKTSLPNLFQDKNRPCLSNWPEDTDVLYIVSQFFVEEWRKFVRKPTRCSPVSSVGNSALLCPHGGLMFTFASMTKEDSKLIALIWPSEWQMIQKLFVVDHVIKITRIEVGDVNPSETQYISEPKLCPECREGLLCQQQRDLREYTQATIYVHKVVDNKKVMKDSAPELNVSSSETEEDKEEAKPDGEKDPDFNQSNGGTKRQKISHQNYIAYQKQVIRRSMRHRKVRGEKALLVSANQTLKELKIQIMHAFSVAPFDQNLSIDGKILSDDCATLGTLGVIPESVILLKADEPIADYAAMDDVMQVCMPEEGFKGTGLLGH
Summary of the method: as §1

USP5 = target: T4, USP5 (UniProt P45974)
T4 sequence (whole entry): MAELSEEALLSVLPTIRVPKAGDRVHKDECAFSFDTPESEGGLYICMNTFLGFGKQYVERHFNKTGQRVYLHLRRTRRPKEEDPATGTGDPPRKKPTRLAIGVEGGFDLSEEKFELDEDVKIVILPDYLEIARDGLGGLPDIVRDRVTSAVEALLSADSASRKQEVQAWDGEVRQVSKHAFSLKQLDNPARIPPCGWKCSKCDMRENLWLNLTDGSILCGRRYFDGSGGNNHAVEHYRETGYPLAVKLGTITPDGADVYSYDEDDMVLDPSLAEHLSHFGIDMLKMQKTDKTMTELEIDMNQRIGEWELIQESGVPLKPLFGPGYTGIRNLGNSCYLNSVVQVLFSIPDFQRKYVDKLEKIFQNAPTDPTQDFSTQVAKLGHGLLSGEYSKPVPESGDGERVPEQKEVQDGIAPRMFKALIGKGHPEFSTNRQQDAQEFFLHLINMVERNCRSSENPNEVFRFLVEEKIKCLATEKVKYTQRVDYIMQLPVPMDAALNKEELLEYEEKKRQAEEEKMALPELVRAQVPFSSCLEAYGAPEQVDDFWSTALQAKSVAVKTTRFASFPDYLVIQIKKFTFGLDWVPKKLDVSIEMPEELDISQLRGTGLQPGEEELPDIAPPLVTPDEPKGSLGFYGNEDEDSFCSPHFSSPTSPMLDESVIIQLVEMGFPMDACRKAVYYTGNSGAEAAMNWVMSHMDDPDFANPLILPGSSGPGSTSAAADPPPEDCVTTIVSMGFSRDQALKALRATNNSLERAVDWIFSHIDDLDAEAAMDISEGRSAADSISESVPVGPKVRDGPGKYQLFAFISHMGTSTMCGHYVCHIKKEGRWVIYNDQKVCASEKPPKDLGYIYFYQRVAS
Summary of the method: as §1

USP54 = USP54 (UniProt Q70EL1)
Chain of USP54 (Q70EL1 whole entry): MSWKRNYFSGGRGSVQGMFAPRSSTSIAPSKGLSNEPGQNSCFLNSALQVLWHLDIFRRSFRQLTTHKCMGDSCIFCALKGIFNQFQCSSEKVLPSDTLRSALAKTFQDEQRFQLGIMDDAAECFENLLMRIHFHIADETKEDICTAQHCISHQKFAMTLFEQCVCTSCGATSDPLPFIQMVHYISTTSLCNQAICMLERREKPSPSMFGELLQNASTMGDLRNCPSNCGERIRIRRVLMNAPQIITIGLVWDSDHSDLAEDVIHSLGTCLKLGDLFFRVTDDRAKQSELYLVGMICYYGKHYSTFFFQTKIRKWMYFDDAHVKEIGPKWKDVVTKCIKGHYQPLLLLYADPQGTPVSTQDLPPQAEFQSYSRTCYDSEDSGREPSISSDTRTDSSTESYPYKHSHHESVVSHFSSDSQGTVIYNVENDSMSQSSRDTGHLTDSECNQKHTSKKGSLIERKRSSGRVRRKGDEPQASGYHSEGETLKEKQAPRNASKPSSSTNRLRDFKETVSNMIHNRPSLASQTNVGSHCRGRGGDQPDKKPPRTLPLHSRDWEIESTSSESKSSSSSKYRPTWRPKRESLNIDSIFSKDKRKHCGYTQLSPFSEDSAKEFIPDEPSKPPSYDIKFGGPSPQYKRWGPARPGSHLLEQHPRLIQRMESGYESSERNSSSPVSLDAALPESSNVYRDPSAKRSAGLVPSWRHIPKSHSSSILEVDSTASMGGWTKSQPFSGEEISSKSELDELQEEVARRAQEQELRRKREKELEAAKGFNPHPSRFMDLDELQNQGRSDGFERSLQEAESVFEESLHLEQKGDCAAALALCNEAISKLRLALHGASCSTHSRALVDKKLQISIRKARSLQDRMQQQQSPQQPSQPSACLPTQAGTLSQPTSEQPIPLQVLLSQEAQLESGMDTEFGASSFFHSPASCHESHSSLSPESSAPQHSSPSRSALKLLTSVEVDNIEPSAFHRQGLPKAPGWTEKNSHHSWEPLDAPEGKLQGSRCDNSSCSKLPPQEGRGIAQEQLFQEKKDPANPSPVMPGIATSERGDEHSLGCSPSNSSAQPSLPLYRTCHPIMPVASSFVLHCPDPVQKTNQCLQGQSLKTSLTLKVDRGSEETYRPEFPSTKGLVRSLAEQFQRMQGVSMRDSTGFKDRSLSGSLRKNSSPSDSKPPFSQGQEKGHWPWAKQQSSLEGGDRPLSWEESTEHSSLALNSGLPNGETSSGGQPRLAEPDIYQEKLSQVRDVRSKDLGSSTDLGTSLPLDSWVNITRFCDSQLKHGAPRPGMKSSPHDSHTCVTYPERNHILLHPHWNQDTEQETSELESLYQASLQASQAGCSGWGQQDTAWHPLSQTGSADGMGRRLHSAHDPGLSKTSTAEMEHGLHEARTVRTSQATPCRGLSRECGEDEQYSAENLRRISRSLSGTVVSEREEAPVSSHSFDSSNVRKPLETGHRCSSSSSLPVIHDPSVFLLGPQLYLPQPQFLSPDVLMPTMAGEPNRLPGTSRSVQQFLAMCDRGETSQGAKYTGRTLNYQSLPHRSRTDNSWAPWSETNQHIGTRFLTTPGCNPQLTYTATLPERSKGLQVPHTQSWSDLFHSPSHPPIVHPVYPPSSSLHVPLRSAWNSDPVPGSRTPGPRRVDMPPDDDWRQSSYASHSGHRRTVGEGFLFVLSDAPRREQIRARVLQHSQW
Summary of the method: as §1

USP7 = USP7 (UniProt Q93009)
Chain of USP7 (Q93009 whole entry, looked up): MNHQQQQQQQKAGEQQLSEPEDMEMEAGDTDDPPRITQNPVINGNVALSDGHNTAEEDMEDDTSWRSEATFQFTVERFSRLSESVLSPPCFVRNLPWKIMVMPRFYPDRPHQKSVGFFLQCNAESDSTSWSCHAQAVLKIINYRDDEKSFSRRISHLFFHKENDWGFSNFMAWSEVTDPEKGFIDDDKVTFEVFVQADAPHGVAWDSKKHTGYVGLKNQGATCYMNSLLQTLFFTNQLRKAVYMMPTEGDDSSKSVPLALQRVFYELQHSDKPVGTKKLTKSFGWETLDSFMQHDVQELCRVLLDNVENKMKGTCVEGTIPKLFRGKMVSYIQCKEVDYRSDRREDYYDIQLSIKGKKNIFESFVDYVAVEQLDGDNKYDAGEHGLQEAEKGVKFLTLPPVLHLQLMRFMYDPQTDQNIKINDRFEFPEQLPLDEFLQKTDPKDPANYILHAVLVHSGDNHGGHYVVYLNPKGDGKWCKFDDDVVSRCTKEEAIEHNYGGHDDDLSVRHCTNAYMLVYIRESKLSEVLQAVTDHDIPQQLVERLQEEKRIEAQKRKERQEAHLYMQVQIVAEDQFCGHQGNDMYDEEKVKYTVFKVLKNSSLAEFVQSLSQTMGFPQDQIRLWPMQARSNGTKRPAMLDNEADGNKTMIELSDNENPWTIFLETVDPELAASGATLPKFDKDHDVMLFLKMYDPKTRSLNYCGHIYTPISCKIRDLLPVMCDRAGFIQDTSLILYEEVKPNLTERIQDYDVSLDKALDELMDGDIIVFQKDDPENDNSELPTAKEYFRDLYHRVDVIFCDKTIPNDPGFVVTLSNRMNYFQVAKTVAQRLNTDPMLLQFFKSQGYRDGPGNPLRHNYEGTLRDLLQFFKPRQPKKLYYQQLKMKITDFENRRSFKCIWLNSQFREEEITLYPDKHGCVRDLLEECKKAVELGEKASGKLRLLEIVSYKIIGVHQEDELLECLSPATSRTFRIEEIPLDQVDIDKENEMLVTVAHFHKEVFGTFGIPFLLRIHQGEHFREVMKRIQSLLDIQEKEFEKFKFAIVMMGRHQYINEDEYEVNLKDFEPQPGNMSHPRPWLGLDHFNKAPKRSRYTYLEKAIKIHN
Summary of the method: as §1

USP8 = target: T5, USP8 (UniProt P40818)
T5 sequence (whole entry): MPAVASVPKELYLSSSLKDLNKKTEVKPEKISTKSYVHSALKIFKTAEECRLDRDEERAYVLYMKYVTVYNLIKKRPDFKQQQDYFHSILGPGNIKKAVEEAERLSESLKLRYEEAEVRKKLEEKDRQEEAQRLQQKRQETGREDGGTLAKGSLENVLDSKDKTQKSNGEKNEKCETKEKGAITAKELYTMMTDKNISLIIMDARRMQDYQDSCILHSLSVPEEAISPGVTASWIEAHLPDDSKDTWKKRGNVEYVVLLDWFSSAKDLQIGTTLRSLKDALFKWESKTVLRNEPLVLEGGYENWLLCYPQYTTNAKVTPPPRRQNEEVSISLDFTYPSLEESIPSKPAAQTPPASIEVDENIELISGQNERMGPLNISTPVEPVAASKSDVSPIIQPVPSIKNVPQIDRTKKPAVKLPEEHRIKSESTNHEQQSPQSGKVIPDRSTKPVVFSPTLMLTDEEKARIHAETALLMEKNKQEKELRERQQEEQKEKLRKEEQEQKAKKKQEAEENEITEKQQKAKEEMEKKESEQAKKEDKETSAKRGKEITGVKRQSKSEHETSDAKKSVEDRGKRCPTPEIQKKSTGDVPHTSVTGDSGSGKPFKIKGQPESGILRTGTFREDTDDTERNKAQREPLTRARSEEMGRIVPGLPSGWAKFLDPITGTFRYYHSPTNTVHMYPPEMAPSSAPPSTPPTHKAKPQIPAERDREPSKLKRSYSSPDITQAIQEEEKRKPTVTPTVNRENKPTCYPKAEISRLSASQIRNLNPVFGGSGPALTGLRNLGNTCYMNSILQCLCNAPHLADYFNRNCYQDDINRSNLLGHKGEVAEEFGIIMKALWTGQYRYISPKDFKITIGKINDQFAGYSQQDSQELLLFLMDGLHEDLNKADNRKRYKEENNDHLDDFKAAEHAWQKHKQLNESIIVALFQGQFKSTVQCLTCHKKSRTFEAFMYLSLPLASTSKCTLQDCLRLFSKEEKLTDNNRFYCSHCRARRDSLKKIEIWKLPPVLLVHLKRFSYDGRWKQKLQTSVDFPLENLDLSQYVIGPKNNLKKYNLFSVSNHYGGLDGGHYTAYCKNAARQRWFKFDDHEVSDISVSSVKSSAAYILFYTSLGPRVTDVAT
Summary of the method: as §1

USP9X = USP9X (UniProt Q93008)
Summary of the method: as §1

UniProt O00487 = target: UniProt O00487
Chain of UniProt O00487 (O00487 whole entry): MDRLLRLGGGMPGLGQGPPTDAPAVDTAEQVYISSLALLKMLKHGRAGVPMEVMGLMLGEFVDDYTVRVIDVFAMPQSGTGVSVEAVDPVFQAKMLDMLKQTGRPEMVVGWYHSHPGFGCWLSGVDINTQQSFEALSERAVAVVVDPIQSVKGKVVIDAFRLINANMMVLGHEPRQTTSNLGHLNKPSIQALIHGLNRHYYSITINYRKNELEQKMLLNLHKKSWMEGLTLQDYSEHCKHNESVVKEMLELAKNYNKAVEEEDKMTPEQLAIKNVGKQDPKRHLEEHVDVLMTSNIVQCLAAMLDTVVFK
Summary of the method: as §1

Measured: log2 ratio of Biotin-Ahx-Ub-VS probe labelling

O=C(CCl)N1CCOC2(CCC2)C1
inactive: USP42 0.183 | USP46 0.171 | USP47 -0.386 | USP48 -0.474 | USP5 0.109 | USP54 -0.395 | USP7 0.0903 | USP8 -0.347 | USP9X 0.105 | UniProt O00487 -0.0639
